# Results taken from the supplement of paper PMC3334620.
# Over roughly 33,000 sequences, “E-score (-0.5 to 0.5)” has its median near -0.021; the highest 2% begin near 0.32. This is one part of a sample in which the highest values are shown more often than they occur.
# Molecular target: T1, Zap1 (UniProt P47043)
# T1 sequence: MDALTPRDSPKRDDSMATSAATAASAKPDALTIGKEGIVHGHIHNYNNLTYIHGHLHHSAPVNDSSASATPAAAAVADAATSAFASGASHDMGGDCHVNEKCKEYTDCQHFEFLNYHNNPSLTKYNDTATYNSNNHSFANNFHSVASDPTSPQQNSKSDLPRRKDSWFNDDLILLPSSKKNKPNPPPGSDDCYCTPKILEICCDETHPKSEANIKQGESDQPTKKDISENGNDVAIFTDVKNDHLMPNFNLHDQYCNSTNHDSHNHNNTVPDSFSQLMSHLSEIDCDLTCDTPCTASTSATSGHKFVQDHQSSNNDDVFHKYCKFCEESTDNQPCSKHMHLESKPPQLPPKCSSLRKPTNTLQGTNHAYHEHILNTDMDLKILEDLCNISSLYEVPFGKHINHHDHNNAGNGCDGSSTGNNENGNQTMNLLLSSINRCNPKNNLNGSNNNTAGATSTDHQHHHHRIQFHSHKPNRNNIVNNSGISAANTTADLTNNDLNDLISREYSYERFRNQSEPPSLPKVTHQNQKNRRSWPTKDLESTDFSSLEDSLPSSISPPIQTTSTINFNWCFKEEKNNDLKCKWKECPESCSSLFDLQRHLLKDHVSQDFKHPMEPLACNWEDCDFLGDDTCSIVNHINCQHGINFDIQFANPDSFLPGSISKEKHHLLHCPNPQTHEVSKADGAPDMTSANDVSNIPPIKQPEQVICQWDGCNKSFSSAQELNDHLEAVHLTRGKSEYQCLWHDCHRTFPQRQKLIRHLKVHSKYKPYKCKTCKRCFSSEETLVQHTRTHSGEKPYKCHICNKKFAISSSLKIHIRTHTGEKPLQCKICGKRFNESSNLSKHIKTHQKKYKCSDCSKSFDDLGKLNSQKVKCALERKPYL
# Test: PBM E-score (8-mer binding enrichment) (E-score (-0.5 to 0.5)); higher = stronger / more preferred TF binding
# Conditions: protein concentration: 200 nM; construct: GST-full length
# Method: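 Universal 'all 10-mer' protein binding microarrays (Agilent AMADID 015681) probed with GST-tagged S. cerevisiae TFs (full-length or DBD) made by in vitro transcription/translation (PURExpress), about 100-200 nM. Bound TF was detected with fluorescent anti-GST. Each ungapped 8-mer (which stands for itself and its reverse complement) is scored by the PBM enrichment score (E-score), a modified Wilcoxon-Mann-Whitney statistic from -0.5 to +0.5, computed with the Universal PBM Analysis Suite. Scale: above 0.35 generally sequence-specific binding.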
row,Sequence,PBM E-score
1,ACCTTTCT,0.372
2,ATGGTGAA,-0.0722
3,AAAGGGTA,0.415
4,CCCCTCGC,0.0553
5,AGCAGTAT,0.0154
6,AACCATTG,0.271
7,ATGACCCA,0.397
8,CACCAGTG,-0.0732
9,CAGCATGG,-0.00544
10,GCGTACCA,0.0288
11,ACCCTCCT,0.189
12,AAAGTAGT,0.0501
13,AGCTGTCC,-0.225
14,AGTAACGG,0.126
15,ACAACCTC,0.31
16,ACCCTGAG,0.378
17,GGGGTACC,0.424
18,AACCCCTC,0.353
19,GTGGTAAA,-0.0285
20,TTCTTAAA,-0.028
21,AGGTTACT,0.457
22,CCAAGCCA,-0.122
23,AACCGGGT,0.319
24,GCAAGGTA,0.265
25,CCCCAGGA,-0.128
26,CCTCGAGC,0.0178

row,Sequence,PBM E-score
1,GGTTAGTA,0.325
2,GATGACCC,0.403
3,ACCTCGAG,0.349
4,CCCTTGAC,0.193
5,CCCAAGGA,0.00233
6,GTTTAGCA,-0.0642
7,TAAGCGCA,-0.0722
8,CCGGGTTA,0.388
9,CCCCCATA,-0.0168
10,CTCCTTCA,-0.168
11,AGGGTGAA,0.0968
12,ACGGTTTC,-0.0123
13,CAACCCGA,0.355
14,GTTAACCA,0.338
15,AGTTAACC,0.289
16,GCGGTTGA,0.149
17,GATAACCC,0.47
18,CGTCGAGC,-0.244
19,TGTCATAA,0.184
20,TCCAGCGA,-0.138
21,CATAGTGC,-0.16
22,ACTCATGC,-0.147
23,CCAGGGGA,-0.0512
24,ATGCCACC,-0.11
25,ATTATATA,0.207
26,ATGTCATC,-0.123

row,Sequence,PBM E-score
1,CGGACTTC,-0.17
2,CGGGTAAC,0.351
3,CTAGTTCA,-0.00273
4,CCTTCATA,0.102
5,AAGGTAAA,0.187
6,ACACCCTG,0.21
7,ATAACCTA,0.458
8,AGAGTACT,-0.144
9,AGCCTTGG,-0.208
10,AGGTTGTG,0.349
11,ACGGGGTC,0.218
12,AAAACCAC,0.197
13,TGGTCACA,0.231
14,ATGTAACA,0.153
15,GTACCCCA,0.35
16,TGCTCGAA,-0.0246
17,ATGTTAAG,-0.0536
18,AACCCTTC,0.424
19,GCGGTTAA,0.356
20,GAATGGAC,0.0207
21,CAAGGTAA,0.191
22,ATACCCGA,0.224
23,GGAAGGCA,-0.191
24,GATCAGAA,-0.106
25,ACTGCTAT,-0.0537
26,CAGGTAAA,0.133

row,Sequence,PBM E-score
1,AACAGGCG,-0.32
2,CTGCGCAG,-0.325
3,CGTTAAAC,0.21
4,ACTGGGAG,-0.25
5,CGGGTGAC,0.167
6,TCCGCGAA,0.05
7,AAGGTTAG,0.35
8,AGTTACAC,0.0701
9,TGGTTACA,0.395
10,GCATAGAC,-0.117
11,TGTCACAA,0.0989
12,CATAACCA,0.462
13,CTGGTAAG,0.055
14,AATAGGGG,0.0477
15,AACCTACT,0.135
16,AGGGTAAG,0.373
17,ATATAACG,0.183
18,TCCCCTAA,0.0699
19,ACCATAAG,0.0852
20,CAACCTAA,0.203
21,ATACCCCC,0.221
22,AACTAAGG,0.017
23,CGTTATAA,0.247
24,CGCAACCA,0.283
25,CACCCTTC,0.135
26,CTGAAGCC,-0.31

row,Sequence,PBM E-score
1,CCAGAAGA,-0.0769
2,AGGAACCA,0.0162
3,ACGTACCG,-0.111
4,GGAGCGAC,-0.122
5,AAGCCTGC,-0.182
6,CTTAGAGA,-0.0526
7,GCCATAAC,0.12
8,AGATAGGG,-0.0822
9,ACCCTTGG,0.365
10,ATCCCTAA,0.006
11,AACAGGGT,0.348
12,AACAACCC,0.408
13,AGCTACAT,-0.263
14,CGGCGTTA,0.0618
15,ACCCCTTG,0.279
16,TAGCCCTA,-0.0869
17,GGAGTTTA,-0.0721
18,GTCCCCCA,-0.185
19,GACCTGAA,0.132
20,TAACCGCA,0.426
21,ACCCGAAG,0.197
22,TCAAAAAA,0.202
23,ACCCTATC,0.276
24,CAGAAGCC,-0.173
25,ATTAACTC,0.0519
26,CACCTCTC,-0.242

row,Sequence,PBM E-score
1,CGTAGACC,-0.109
2,ATGAGCGG,-0.167
3,CCTAGGCC,-0.0276
4,TCGCCACA,-0.04
5,AATTAACT,0.0482
6,GTAACCCA,0.468
7,AAGGTCTG,0.15
8,CGTTACTA,0.0809
9,GAGACAAA,-0.173
10,CCCACTTA,-0.0455
11,GTTTGGAA,0.116
12,CCAAGATC,-0.0112
13,CCTGACCG,0.0354
14,GCGTCCCC,-0.249
15,GCAGCTGC,-0.246
16,GGCATGTA,-0.0887
17,CAACCCCA,0.42
18,GAGGGTAC,0.374
19,CACCCTCA,0.257
20,AGACCTCA,0.0826
21,AAGGTATC,0.255
22,AGCTGAGC,-0.185
23,GGGGGGAA,-0.411
24,GAGGGTGC,0.138
25,CACCTCTG,-0.0642
26,ATTTTCTA,0.122

row,Sequence,PBM E-score
1,ATGAGCGC,-0.0149
2,GGTTACCA,0.468
3,ATTAGAAA,0.0663
4,CCCATAAC,0.355
5,CGATCCAC,0.00013
6,AAACAGTG,0.0759
7,AATAAGGA,-0.00733
8,CAACTGGC,-0.0185
9,ATCTAGGC,-0.197
10,TGCATCAA,0.122
11,AGTGGTTA,0.434
12,AACTGTTC,-0.0321
13,AACGTTAC,0.111
14,GTCGCGAC,0.357
15,AGTGACAC,-0.119
16,CGCCTGAG,-0.0453
17,AACAGGGA,0.044
18,AGAACCAA,0.148
19,ACCCCCTG,-0.07
20,AAACCTAA,0.159
